# Data from PubChem BioAssay AID1159580 (chemical genetic matrix, 2015).
# In all, about 5,500 compounds went through this assay and about 2,000 (36%) were called active. Not shown: some 18% with an inconclusive outcome. The list shows a part of the results. A number with no mark means an inactive call. No stated cut-off is given here; in the data, active means normalized growth mostly below about 0.91 (no sharp cut-off); inconclusive means no clear call, values can overlap the other calls; inactive means mostly above about 0.92.
# Experiment: chemical genetic growth profiling, strain panel (AID 1159580);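 further: tested at 20 µM; growth read once vehicle control cultures reached saturation at 30 °C; 1 = growth at the plate median or of vehicle wells; lower values mean less growth of the strain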
# Conditions: growth OD
structure (smiles),measurement,setting,value
O=C(O)CCCCC1CCSS1 (configuration not stated),normalized growth,"S. cerevisiae deletion strains, locus YJR075W, strain HOC1, hits give low values",1
same,normalized growth,"S. cerevisiae deletion strains, locus YKL009W, strain mrt4, hits give low values",0.978
same,normalized growth,"S. cerevisiae deletion strains, locus YKL068W, hits give low values",1.01
same,normalized growth,"S. cerevisiae deletion strains, locus YKL085W, strain MDH1 (second series), hits give low values",0.996
same,normalized growth,"S. cerevisiae deletion strains, locus YKL085W, strain MDH1, hits give low values",0.996
same,normalized growth,"S. cerevisiae deletion strains, locus YKL160W, strain elf1, hits give low values",0.988
same,normalized growth,"S. cerevisiae deletion strains, locus YKL190W, strain CNB1, hits give low values",0.989
same,normalized growth,"S. cerevisiae deletion strains, locus YKR001C, strain vps1, hits give low values",0.954
same,normalized growth,"S. cerevisiae deletion strains, locus YKR026C, strain gcn3, hits give low values",0.965
same,normalized growth,"S. cerevisiae deletion strains, locus YKR091W, strain srl3, hits give low values",0.982
same,normalized growth,"S. cerevisiae deletion strains, locus YLL001W, strain dnm1, hits give low values",0.95
same,normalized growth,"S. cerevisiae deletion strains, locus YLL026W, hits give low values",0.946
same,normalized growth,"S. cerevisiae deletion strains, locus YLL041C, strain sdh2, hits give low values",0.976
same,normalized growth,"S. cerevisiae deletion strains, locus YLR027C, strain aat2, hits give low values",0.973
same,normalized growth,"S. cerevisiae deletion strains, locus YLR039C, strain RIC1, hits give low values",0.943
same,normalized growth,"S. cerevisiae deletion strains, locus YLR058C, strain SHM2, hits give low values",0.968
same,normalized growth,"S. cerevisiae deletion strains, locus YLR102C, strain apc9, hits give low values",0.984
same,normalized growth,"S. cerevisiae deletion strains, locus YLR113W, strain HOG1, hits give low values",0.961
same,normalized growth,"S. cerevisiae deletion strains, locus YLR221C, strain rsa3, hits give low values",0.963
same,normalized growth,"S. cerevisiae deletion strains, locus YLR258W, strain gsy2, hits give low values",0.933
same,normalized growth,"S. cerevisiae deletion strains, locus YLR262C, strain YPT6 (second series), hits give low values",0.839 (active)
same,normalized growth,"S. cerevisiae deletion strains, locus YLR262C, strain YPT6, hits give low values",0.969
same,normalized growth,"S. cerevisiae deletion strains, locus YLR268W, strain sec22, hits give low values",1.06
same,normalized growth,"S. cerevisiae deletion strains, locus YLR320W, strain mms22, hits give low values",0.98
same,normalized growth,"S. cerevisiae deletion strains, locus YLR330W, strain CHS5, hits give low values",0.966
same,normalized growth,"S. cerevisiae deletion strains, locus YLR342W, strain FKS1 (second series), hits give low values",0.945
same,normalized growth,"S. cerevisiae deletion strains, locus YLR342W, strain FKS1, hits give low values",0.979
same,normalized growth,"S. cerevisiae deletion strains, locus YLR357W, strain rsc2, hits give low values",0.901
same,normalized growth,"S. cerevisiae deletion strains, locus YLR370C, strain arc18, hits give low values",0.986
same,normalized growth,"S. cerevisiae deletion strains, locus YLR371W, strain rom2, hits give low values",0.973
same,normalized growth,"S. cerevisiae deletion strains, locus YLR384C, strain iki3, hits give low values",0.977
same,normalized growth,"S. cerevisiae deletion strains, locus YLR418C, strain cdc73, hits give low values",0.979
same,normalized growth,"S. cerevisiae deletion strains, locus YML016C, strain PPZ1, hits give low values",0.982
same,normalized growth,"S. cerevisiae deletion strains, locus YML032C, strain rad52, hits give low values",0.993
same,normalized growth,"S. cerevisiae deletion strains, locus YML120C, strain ndi1, hits give low values",0.937
same,normalized growth,"S. cerevisiae deletion strains, locus YML124C, strain tub3, hits give low values",0.98
same,normalized growth,"S. cerevisiae deletion strains, locus YMR058W, strain fet3, hits give low values",0.968
same,normalized growth,"S. cerevisiae deletion strains, locus YMR078C, strain ctf18, hits give low values",0.979
same,normalized growth,"S. cerevisiae deletion strains, locus YMR125W, strain sto1, hits give low values",0.981
same,normalized growth,"S. cerevisiae deletion strains, locus YMR129W, hits give low values",0.937
same,normalized growth,"S. cerevisiae deletion strains, locus YMR205C, strain PFK2, hits give low values",0.921
same,normalized growth,"S. cerevisiae deletion strains, locus YMR223W, strain ubp8, hits give low values",0.948
same,normalized growth,"S. cerevisiae deletion strains, locus YMR231W, strain pep5, hits give low values",0.955
same,normalized growth,"S. cerevisiae deletion strains, locus YMR263W, strain SAP30, hits give low values",0.981
same,normalized growth,"S. cerevisiae deletion strains, locus YMR307W, strain GAS1, hits give low values",1.02
same,normalized growth,"S. cerevisiae deletion strains, locus YNL067W, strain RPL9B, hits give low values",1.01
same,normalized growth,"S. cerevisiae deletion strains, locus YNL071W, strain lat1, hits give low values",0.973
same,normalized growth,"S. cerevisiae deletion strains, locus YNL128W, strain TEP1, hits give low values",0.962
same,normalized growth,"S. cerevisiae deletion strains, locus YNL153C, strain GIM3, hits give low values",1
same,normalized growth,"S. cerevisiae deletion strains, locus YNL183C, strain NPR1, hits give low values",0.842
same,normalized growth,"S. cerevisiae deletion strains, locus YNL209W, strain ssb2, hits give low values",0.986
same,normalized growth,"S. cerevisiae deletion strains, locus YNL233W, strain BNI4, hits give low values",1.01
same,normalized growth,"S. cerevisiae deletion strains, locus YNL248C, strain rpa49, hits give low values",0.979
same,normalized growth,"S. cerevisiae deletion strains, locus YNL250W, strain rad50, hits give low values",0.979
same,normalized growth,"S. cerevisiae deletion strains, locus YNL271C, strain bni1, hits give low values",0.976
same,normalized growth,"S. cerevisiae deletion strains, locus YNL298W, strain CLA4, hits give low values",0.928
same,normalized growth,"S. cerevisiae deletion strains, locus YNL307C, strain MCK1, hits give low values",0.983
same,normalized growth,"S. cerevisiae deletion strains, locus YNL322C, strain KRE1 (second series), hits give low values",0.97
same,normalized growth,"S. cerevisiae deletion strains, locus YNL322C, strain KRE1, hits give low values",0.985
same,normalized growth,"S. cerevisiae deletion strains, locus YNR049C, strain mso1, hits give low values",0.97
same,normalized growth,"S. cerevisiae deletion strains, locus YNR052C, strain pop2, hits give low values",0.999
same,normalized growth,"S. cerevisiae deletion strains, locus YOL006C, strain TOP1, hits give low values",1.04
same,normalized growth,"S. cerevisiae deletion strains, locus YOL012C, strain htz1",0.885
same,normalized growth,"S. cerevisiae deletion strains, locus YOL147C, strain pex11, hits give low values",0.975
same,normalized growth,"S. cerevisiae deletion strains, locus YOR001W, strain rrp6, hits give low values",0.962
same,normalized growth,"S. cerevisiae deletion strains, locus YOR061W, strain CKA2, hits give low values",0.97
same,normalized growth,"S. cerevisiae deletion strains, locus YOR069W, strain VPS5, hits give low values",0.986
same,normalized growth,"S. cerevisiae deletion strains, locus YOR070C, strain gyp1, hits give low values",0.979
same,normalized growth,"S. cerevisiae deletion strains, locus YOR080W, strain dia2, hits give low values",0.962
same,normalized growth,"S. cerevisiae deletion strains, locus YOR083W, strain WHI5, hits give low values",0.989
same,normalized growth,"S. cerevisiae deletion strains, locus YOR106W, strain vam3, hits give low values",0.957
same,normalized growth,"S. cerevisiae deletion strains, locus YOR136W, strain idh2, hits give low values",0.969
same,normalized growth,"S. cerevisiae deletion strains, locus YOR144C, strain elg1, hits give low values",0.973
same,normalized growth,"S. cerevisiae deletion strains, locus YOR184W, strain ser1, hits give low values",0.973
same,normalized growth,"S. cerevisiae deletion strains, locus YOR231W, strain MKK1, hits give low values",0.892
same,normalized growth,"S. cerevisiae deletion strains, locus YOR265W, strain rbl2, hits give low values",0.973
same,normalized growth,"S. cerevisiae deletion strains, locus YOR270C, strain vph1, hits give low values",1.02
same,normalized growth,"S. cerevisiae deletion strains, locus YOR290C, strain snf2, hits give low values",0.91
same,normalized growth,"S. cerevisiae deletion strains, locus YOR316C, strain cot1, hits give low values",0.986
same,normalized growth,"S. cerevisiae deletion strains, locus YPL051W, strain arl3, hits give low values",0.981
same,normalized growth,"S. cerevisiae deletion strains, locus YPL055C, strain LGE1, hits give low values",1
same,normalized growth,"S. cerevisiae deletion strains, locus YPL078C, strain atp4, hits give low values",0.99
same,normalized growth,"S. cerevisiae deletion strains, locus YPL106C, strain sse1, hits give low values",0.965
same,normalized growth,"S. cerevisiae deletion strains, locus YPL240C, strain hsp82, hits give low values",0.97
same,normalized growth,"S. cerevisiae deletion strains, locus YPL241C, strain CIN2, hits give low values",0.98
same,normalized growth,"S. cerevisiae deletion strains, locus YPL256C, strain CLN2, hits give low values",0.94
same,normalized growth,"S. cerevisiae deletion strains, locus YPR119W, strain clb2, hits give low values",0.977
same,normalized growth,"S. cerevisiae deletion strains, locus YPR141C, strain kar3, hits give low values",0.985
same,normalized growth,"S. cerevisiae deletion strains, locus YPR163C, strain tif3, hits give low values",0.989
same,normalized growth,"S. cerevisiae deletion strains, locus YPR167C, strain met16, hits give low values",0.988
same,normalized growth,"S. cerevisiae deletion strains, strain wtn01, hits give low values",1
same,normalized growth,"S. cerevisiae strains, strain wild type, hits give low values",0.978
